Data taken from ChEMBL document CHEMBL4513216, “Probing the Open Global Health Chemical Diversity Library for Multistage-Active Starting Points for Next-Generation Antimalarials” (ACS Infect Dis, 2020).
In all, about 68,000 compounds went through this assay and about 2,700 (4%) showed an effect of 50% or more. What follows is part of a selection rich in strong results, with near analogues and random picks from the rest.

Test system: Plasmodium berghei
Test: Screen against P. berghei liver stage (PbLuc), transformed with Luciferase, at 2uM
Format: functional, HepG2
Conditions: tested at 2 uM

Row | SMILES | INHIBITION [%]
1 | O=C(Cc1ccccn1)N1CCc2nc(-c3cnccn3)nc(O)c2C1 | 41.31
2 | Cc1ccc(C)c(C(=O)Nc2ccc(OC3CCN(C)CC3)cc2)c1 | 29.71
3 | Cc1cc(-n2nc(C3CC3)nc2-c2csnn2)ccn1 | -77.53
4 | CC(C)c1cc(=O)[nH]c(-n2nc(C3CC3)cc2N)n1 | 16.98
5 | COCCC(=O)NC(C)(C(N)=O)c1cccc(Cl)c1 (stereo not given) | 7.37
6 | CCc1c(C)nc2cc(C3CCN(Cc4cccnc4)C3)nn2c1O (stereo not given) | 31.56
7 | CCOc1ccc(Br)cc1C1CCCCN1 (stereo not given) | -0.44
8 | CCc1nc(C2CCCN(C(=O)C3=NN(C(C)C)C(=O)CC3)C2)no1 (stereo not given) | 52.08
9 | Cn1ccnc1C(=O)N1CCOC(Cc2ccc(Cl)cc2)C1 (stereo not given) | 43.23
10 | Cc1cc(CC(=O)N(C)Cc2cccc(OC(C)C)c2)n[nH]1 | -75.84
11 | CCOc1ncccc1NC(=O)NC1CCN(S(C)(=O)=O)CC1 | -68.26
12 | Cc1nc(COc2ccc(CNCCn3cccn3)cc2)cs1 | 12.01
13 | COc1ccccc1-n1nc(CC(C)C)nc1Cc1nnc(N)s1 | -28.44
14 | CC(C)OCCCNC(=O)c1c(-n2cnnn2)sc2c1CCCC2 | 49.57
15 | CO[C@@H]1CCC[C@@H](NC(=O)CCCn2cncn2)[C@H]1O | -32.51
16 | CC1=NOC(C(=O)N2CCC(O)(c3ccc4nc(C)ccc4c3)CC2)C1 (stereo not given) | -70.57
17 | CC(=O)N1CCN(C(=O)Nc2ccccc2)CC2(CC(=O)N(C)C2)C1 (stereo not given) | 7.88
18 | COC(=O)C(C)(C)NC(=O)C1CC(=O)N(C2CC2)C1 (stereo not given) | 5.15
19 | O=C(Cc1ccc2c(c1)OCO2)N1CCCN(c2ccccc2)CC1 | -50.86
20 | CSc1c(CC(=O)O)n(C)c2ccccc12 | -18.52
21 | Cn1c(CNc2c(F)cccc2-n2cccn2)cc(=O)n(C)c1=O | 32.14
22 | CCCC(=O)N1CCCCC1c1nc(N(C)C)ncc1-c1cc(C)no1 (stereo not given) | -54.53
23 | COCCNC(=O)C1CN(Cc2ccncc2)Cc2ccnn2C1 (stereo not given) | -15.71
24 | Cc1cc(C2CCCCN2C(=O)CN2C(=O)OC(C)(C)C2=O)no1 (stereo not given) | 13.51
25 | Cc1oc(C(=O)O)cc1S(=O)(=O)Nc1cccc(-c2nccs2)c1 | 15.39
26 | c1ccc(CN2CCC(CCNc3ncnc4c3CCNCC4)C2)cc1 (stereo not given) | 31.3
27 | N#CC1(C(=O)N2CCN(Cc3cscn3)CC2)CCCCC1 | 52.17

Row | SMILES | INHIBITION [%]
28 | CC1CCN(C(=O)CSCCN2CCOCC2)CC1 | 8.64
29 | Cc1ccc2c(c1)c(Sc1ccccc1)c(CC(=O)O)n2C | -36.84
30 | CCn1c(Cn2cncn2)nnc1C1CCN(C2CCOCC2)CC1 | 50.32
31 | CCNc1ncc(CN2C[C@H](C3CC3)[C@@H](N)C2)cn1 | -35.18
32 | O=C(c1nc2c(o1)CN(CC1CCC1)C2)N1CCCC1 | 12.68
33 | CCCN1CCN(C(=O)c2cccc(C)n2)[C@H]2CS(=O)(=O)C[C@H]21 | 6.84
34 | COc1cc(C)c(NC(=O)NCCn2cccc2)cc1OC | 74.18
35 | O=C(c1ccc(-n2cnnc2)cc1Cl)N1CCCC2(CCNC2)C1 (stereo not given) | 57.75
36 | CN(C(=O)c1ncn2c1CN(C)S(=O)(=O)c1ccccc1-2)C1CC1 | 60
37 | CC(C)(C)NC[C@@H]1CCC[C@@H]2CN(Cc3csnn3)C[C@@H]21 | -21.74
38 | COC(=O)Cn1ccc(NS(=O)(=O)c2ccc3c(c2)CCC3)n1 | 53.98
39 | Cc1nccc(C2CN(C(=O)c3cncnc3)C2)n1 | 38.22
40 | O=c1[nH]c2cn(-c3ccc(F)cc3)c(=O)n2n1Cc1cccc(Cl)c1 | 58
41 | CCN1CCN(CC(C)(O)c2cccc(C(F)(F)F)c2)CC1 (stereo not given) | 69.41
42 | Cc1cccc(C2(O)CCN(Cc3ccccc3N3CCCC3)CC2)c1 | 4.06
43 | Cc1cc(C(=O)N2CCCC(n3ccnc3C)C2)c(C)s1 (stereo not given) | -0.55
44 | c1ccc(CN2CCc3nnc(CN4CCCCC4)n3CC2)nc1 | 2.71
45 | N#Cc1cc(CSCCN2CCOCC2)ccc1F | 39.71
46 | CC(C)(CNc1ccccc1S(=O)(=O)C(F)F)N1CCOCC1 | -64.31
47 | Cc1cc(C(F)(F)F)cc(N2C[C@@H](CN(C)CCO)[C@@H](CO)C2)n1 | 50.97
48 | COCC(=O)N1CCCC1c1cc(Nc2nnc(C)s2)nc(C)n1 (stereo not given) | 10.43
49 | Cc1ccc(CNC(=O)CN2C=Nc3ccccc3S2(=O)=O)s1 | 3.86
50 | CCC(C)N1C(=O)c2ccc(C(=O)NCCc3c[nH]cn3)cc2C1=O (stereo not given) | 35.09
51 | COC(=O)CCC(=O)NC1CCCc2cc(OC(F)F)ccc21 (stereo not given) | -41.81
52 | CN(C)C(C(=O)N1CC(Oc2ccccc2F)C1)c1ccccc1F (stereo not given) | 19.07
53 | CCCC12CN3CC(C)(CN(C1)C3c1[nH]c(=O)[nH]c(=O)c1C)C2=O (stereo not given) | 16.49
54 | COc1cc2c(cc1CN1CCc3sccc3C1C)OCCO2 (stereo not given) | 18.06

Row | SMILES | INHIBITION [%]
55 | Cc1cccc(CN2C[C@@H]3COC[C@]3(CNC(=O)c3ccccc3)C2)n1 | 59.04
56 | CS(=O)(=O)Cc1cc(F)ccc1NCc1nnsc1Cl | -13.68
57 | Cc1ccc(-c2nc(CN3CC(n4nc(C)cc4C)C3)no2)cc1 | 31.55
58 | COc1cccc(-n2nnc(C(=O)N3CCN(C)CC3C)c2C)c1 (stereo not given) | 89.42
59 | Cc1nc2c(c(N(C)Cc3ccccc3-n3cccn3)n1)CCNCC2 | -19.21
60 | OCCOCc1n[nH]c2c1CN(Cc1ccccn1)C2 | 2.69
61 | CNc1nc(C2CCCN(C(=O)C(C)(C)OC)C2)nc2c1CN(C)CC2 (stereo not given) | -11.02
62 | CN1CCN(CC[C@@H]2CC[C@H](O)[C@@H](C(=O)Nc3ccccc3)O2)CC1 | 29.85
63 | CC(C)n1nc(CN2CCCC2)c2c1CN(CC1CC1)CC2 | -29
64 | Cc1cc2c(cc1NC(N)=O)OCO2 | 23.3
65 | COc1cccc2ccc(CN3CCN(c4ccncc4)CC3)nc12 | 65.42
66 | CCCn1cc(NC2CCSCC2)cn1 | 46.58
67 | Cn1nc(C2CCCN(Cc3cccc(F)c3)C2)c2nccnc21 (stereo not given) | -13.37
68 | O=C(C1CC1)N1CCC(O)(CN2CCN(c3ccccc3)CC2)C1 (stereo not given) | 0.64
69 | COCC1CN(CCOc2ccc(Cl)cc2)Cc2c1cnn2C (stereo not given) | -17.24
70 | O=C(Cc1ccc2c(c1)OCCO2)NC1CC1 | 23.31
71 | Cc1nc(CN2CCC(O)(c3ccccc3F)CC2)c2ccccn12 | 15.55
72 | COc1ccc2[nH]c(=O)c(CN(C)CCN3CCCC3)cc2c1 | 56.16
73 | CCn1ncc2c1C(COC)N(C(=O)c1cccs1)CC2 (stereo not given) | -23.14
74 | COc1ccc(C(=O)NCCCNc2ncccn2)c(OC)c1 | 48.21
75 | COc1cccnc1NC(=O)c1ccc(COCC(F)(F)F)cc1 | -14.46
76 | O=C(c1ccoc1)N1CCc2ncc(Cn3cccn3)n2CC1 | 50.17
77 | Cc1nc2c(c(Nc3ccccn3)n1)CN(S(C)(=O)=O)CC2 | -48.89
78 | O=S(=O)(NC1CCC12CCN(CC1CC1)CC2)c1ccccc1 (stereo not given) | -3.36
79 | CCCC(=O)NCC(=O)NC(c1ccc(Cl)cc1)C(F)(F)F (stereo not given) | 28.25
80 | COC1CCN(C(=O)CCn2cccn2)CC1 | 26.61
81 | CN1CCC2(CC1)CN(C(=O)c1cccnc1)Cc1ccccc12 | -19.51

Row | SMILES | INHIBITION [%]
82 | O=C(Cn1cnc(-c2cccs2)cc1=O)Nc1cccnc1 | -8.7
83 | CCC(C(=O)NCC1=CCCN(C)C1)c1ccccc1 (stereo not given) | -52.88
84 | CCn1c(CN2CCCC2)nnc1C1CCN(Cc2ccncc2)CC1 | 54.41
85 | CN1CCN(C(=O)[C@H]2CC[C@@H]3[C@@H](CCN3Cc3nccs3)O2)CC1 | 1.78
86 | Cc1n[nH]c2c1C(c1cnn(C)c1)SCC(=O)N2 (stereo not given) | 73.96
87 | Cn1cc(C(=O)N2CCN(Cc3cscn3)CC2)ccc1=O | -15.08
88 | CN(C)CCn1ccnc1C1CCCN(c2nccc3ccccc23)C1 (stereo not given) | 49.94
89 | Cc1ccc(N2CCCC(NCCS(C)(=O)=O)C2)nn1 (stereo not given) | 52.6
90 | CCn1nc(C)c2ncnc(N3CCCC(C)C3)c21 (stereo not given) | 73.48
91 | CCOc1ccc(Cl)c(C(=O)NCCC(=O)Nc2ccncc2)n1 | 39.54
92 | Cc1ccc(C(N)c2cccc(S(C)(=O)=O)c2)cc1 (stereo not given) | 54.92
93 | O=C(Cc1ccccc1Cl)N1CCN(CC(O)COCCO)CC1 (stereo not given) | -13.06
94 | Cc1nc(CN2C[C@@H]3CN(C(=O)c4cccn4C)C[C@@H]3C2=O)cs1 | -32.67
95 | Cn1cc(CN2C[C@H]3CCC[C@@]3(COc3ccccn3)C2)cn1 | 4.38
96 | O=C(Nc1ccc(F)cc1)N1CCN(Cc2noc(C3CC3)n2)CC1 | 24.65
97 | Cc1nc(CN2CCCC(N(C)c3ccc(C#N)cn3)C2)no1 (stereo not given) | -14.71
98 | CCc1nc2ccccc2c(=O)n1CC1(O)CCN(C(=O)C(C)C)CC1 | 59.91
99 | CC(Nc1ccc2c(c1)CCC2)c1nc(C2CC2)no1 (stereo not given) | 6.47
100 | CCOc1ccc(C(=O)N(CCOC)Cc2c(C)nn(CC)c2C)o1 | 65.1
101 | Cc1noc(C(C)C)c1C(=O)NCc1ccc(N(C)C)c(F)c1 | -9.17
102 | CC(=O)N1CCN(C(=O)c2cnn(-c3ccccc3Cl)c2)CC1 | -90.79
103 | Cc1cccc2nc(CNC(=O)N3CCC(OCC4CC4)CC3)cn12 | 38.2
104 | Cc1cccc(C(=O)NCc2ccc(CS(N)(=O)=O)cc2)n1 | -45.83
105 | O=C(CC1CCCCC1)N1CCOCC1CO (stereo not given) | 18.81
